Values joined by “and” are separate entries in the source; they are usually repeats but may differ in a detail not shown here. Identical values can stand only once. Screen size: about 69,000 compounds; about 2,600 (3.8%) were called active. No stated cut-off is given here; in the data, active means activity change below about -70% (passing the limit was not always enough); inconclusive means no clear call, values can overlap the other calls. This excerpt belongs to a sample that is enriched for actives. Some compounds were tested as several samples or in several runs, with calls that do not always agree.

This experiment in a line: inhibitors of Toxoplasma growth in IFN-γ-primed hosts – cell-based, primary screen (AID 1259416).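 Further: host cells are HeLa cells infected with Toxoplasma gondii.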 The settings on record: Toxoplasma gondii growth in IFN-gamma-treated host cells; stronger effect = lower value; concentration not given here.
On to `Cn1cc(C(CNC(=O)Nc2cccc(F)c2)c2cccnc2)c2ccccc21` (configuration not stated), for which the activity change, negative = inhibition was 27% (inactive).
The value for `Cc1nc(SCc2nc(C(c3ccccc3)c3ccccc3)no2)[nH]c(=O)c1C` was -95.3% (active); that for `CCOC(=O)N1CCC(NCc2ccccc2-n2ccnc2C)CC1` was 4.98% (inactive); that for `CC(=O)Nc1ccc(Nc2nc(-c3nnc(-c4cccc(C)c4)o3)nc3ccccc23)cc1` was 494% (inactive).
Next, `Cc1nn(-c2ccccc2)c(C)c1CCC(=O)Nc1nc(C(C)C)cs1`: -0.863% (inactive); `O=C(Cn1ncc2ccccc2c1=O)NCc1cc(Cl)c2c(c1)OCCCO2`: 23% (inactive); `CC(C)NC(=O)N1CC2(C1)[C@H](c1ccccc1)[C@H](CO)N2C(=O)C1CCOCC1`: -2.06% (inactive).
Next, `CC(C)Cn1ncc2c1NC(=O)CC2c1csc(-c2ccccc2)n1` (configuration not stated): -98.9% (active); `COc1ccccc1CCC(=O)N1CCC2(CC1)Nc1cccnc1NC2=NC(C)(C)C`: 74.7% (inactive).
For the molecule `COc1ccc(-c2noc(-c3c(O)c4ccccc4n(C)c3=O)n2)cc1F`, the activity change, negative = inhibition is 31.1% (inactive).
Turning to `CN(C)C(=O)N1CCc2ncnc(C3CCOC3)c2CC1` (configuration not stated), the activity change, negative = inhibition was 1.98% (inactive).
Next, `Cc1ccc(CNC(=O)c2nc(Nc3ccc(C)cc3)c3ccccc3n2)cc1`: 40.8% (inactive).
The value for `COc1ccc(-c2nc3ccccc3n2-c2cc(C(C)(C)C)c(O)c(C(C)(C)C)c2)cc1` was -86.1% (active); that for `Cc1nn(C)c(C)c1CCC(=O)NCc1ccccc1-n1ccnc1C` was -6.3% (inactive); that for `CCOc1cccc(C2c3[nH]c4ccccc4c3CCN2C(=O)c2ccccc2)c1` (configuration not stated) was -34.3% (inactive).
Take `COc1ccccc1OCc1cc(C(=O)NCCF)n[nH]1`: the activity change, negative = inhibition is 35.8% (inactive).
As for `CN1C(=O)CCc2cc(C(=O)NCc3cccc(Cl)c3)ccc21`, the activity change, negative = inhibition is -50% (inactive).
As to `COc1ccc(Cl)cc1S(=O)(=O)N1CCC(c2nc(C(=O)N(C)C)c(C)o2)CC1`, the activity change, negative = inhibition is -56% (inactive).
For `CN(n1cnc2ccccc2c1=O)S(=O)(=O)c1cc(Cl)sc1Cl`, the activity change, negative = inhibition is -76.6% (active).
Next, `CC(=O)NCCc1csc(C2CCN(C(=O)NCc3ccc(F)cc3)CC2)n1`: -3.56% (inactive).
For the molecule `CN(C)C(=O)[C@@]12CCCN(Cc3cccs3)C[C@@H]1CN(Cc1cnn(C)c1)C2`, the activity change, negative = inhibition was -0.124% (inactive).
For the molecule `COc1cccc2[nH]c(C(=O)N3CCCC(c4cc(CN(C)C)n(C)n4)C3)cc12` (configuration not stated), the activity change, negative = inhibition was 5.73% (inactive).
The value for `CCOCC1CN(Cc2ccc3c(c2)OCO3)Cc2cncn2C1` (configuration not stated) was -0.275% (inactive); that for `O[C@@H]1CNCC[C@H]1CNCc1cccc(Oc2cccc(C(F)(F)F)c2)c1` was -100% (active); that for `Cc1ccccc1-c1nc(Cn2nnc(C(=O)Nc3c(C)cccc3C)c2C)c(C)o1` was -38.6% (inactive).
The value for `C[C@H]1CN([C@@H](C)CO)C(=O)c2ccccc2-c2ccccc2CO[C@H]1CN(C)S(=O)(=O)c1cccc(C#N)c1` was 5.72% (inactive); that for `CC(C)Cc1cc(C(=O)N2CCCC3(CN(C)C(=O)O3)C2)on1` (configuration not stated) was 3.84% (inactive).
The value for `Cc1cc(C(=O)N2CCCC(N(C)C)CC2)sc1C` (configuration not stated) was 8.26% (inactive); that for `CC1Cc2ccccc2N1C(=O)CN1C(=O)COc2ccc(C(=O)c3cccs3)cc21` (configuration not stated) was -43.3% (inactive).
Regarding `CCCC1CCC(c2ccc(-c3ccc(CC)cn3)cc2F)CC1` (configuration not stated), the activity change, negative = inhibition is -76% (active).
On to `O=C(CCc1ccco1)N1CCc2onc(-c3ccc(C(F)(F)F)cc3)c2C1`, for which the activity change, negative = inhibition is 9.55% (inactive).
Take `CC(C)(O)CC[C@@H](O)[C@](C)(O)[C@@H]1CC[C@@]2(O)C3=CC(=O)[C@@H]4C[C@@H](O)[C@@H](O)C[C@]4(C)[C@@H]3CC[C@]12C`: the activity change, negative = inhibition is 12.2% (inactive).
Regarding `O=C(CCCn1cnnn1)N1CCc2onc(-c3cccc(F)c3)c2C1`, the activity change, negative = inhibition was -6.14% (inactive).
The value for `Cc1ccc(C(=O)Nc2ccc(Oc3ccc(C(C)(C)C)cc3)nc2)cc1` was -31.5% (inactive); that for `C[C@@H]1CN([C@@H](C)CO)C(=O)CCCn2cc(nn2)CO[C@H]1CN(C)S(=O)(=O)c1ccc(-n2cccn2)cc1` was -114% (active).
With `COc1ccc(-n2c(=O)c(C(=O)Nc3ccccc3C)c(O)c3cccnc32)cc1`, the activity change, negative = inhibition was 33.1% (inactive).
The value for `c1cnc2c(-c3cc(N4CCOCC4)ncn3)cccc2c1` was 12.9% (inactive); that for `O=C(Nc1cccc(Cl)c1)c1c(O)c2cccnc2n(-c2ccc(F)cc2)c1=O` was 195% (inactive).
Next, `Cc1nc2cc(C(=O)NC3(c4ccc5c(c4)OCO5)CCCC3)ccc2s1`: -5.47% (inactive).
Next, `COCCCNC(=O)c1nc(Nc2ccc(F)cc2)c2ccccc2n1`: -29% (inactive); `Cc1cc(C)nc(N2CCN(c3c4c(nc5c(-c6ccccc6)c(C)nn35)CCC4)CC2)n1`: -75.6% (active).
Consider `CCC(C(=O)OC)N1CCOc2c(O)cc(-c3ccc(C)s3)cc2C1` (configuration not stated), for which the activity change, negative = inhibition was -5% (inactive).
Next, `O=C(NCc1ccc(F)cc1)c1c(O)c2cccnc2n(-c2cccc(F)c2)c1=O`: -108% (active); `CN(C(=O)Nc1ccc(Cl)cc1)n1cnc2ccccc2c1=O`: -50.7% (inactive).
Next, `Cc1nc2nc(Cc3ccc(Cl)cc3)[nH]n2c(=O)c1Cc1ccccc1`: 4.81% (inactive).
The value for `CC1CCN(C(=O)c2cc(=O)n(CC(=O)Nc3ccc(C(C)C)cc3)c3ccccc23)CC1` was -28.9% (inactive); that for `CC(C)CN1CCS(=O)(=O)[C@H]2CCN(S(=O)(=O)N(C)C)CC[C@@H]21` was -5.98% (inactive); that for `C=CCOCC12CCCOC1CCN(S(=O)(=O)c1cccnc1)C2` (configuration not stated) was 40.1% (inactive).
Consider `COc1ccc2c3c(n(C)c2c1)[C@@H](CO)N(C)CC31CN(S(=O)(=O)c2cccs2)C1`, for which the activity change, negative = inhibition is 36% (inactive).
The value for `Cc1c(Br)c(C(F)(F)F)nn1CC(=O)N1CCCCC1` was 2.94% (inactive).
Next, `CO[C@H](c1ccccc1)c1n[nH]c(Cc2ccccc2)n1`: 0.899% (inactive).
The value for `C[C@H]1O[C@@H](O[C@H]2[C@@H](O)C[C@H](O[C@H]3[C@@H](O)C[C@H](O[C@H]4CC[C@]5(C)C6C[C@@H](O)[C@]7(C)[C@@H](C8=CC(=O)OC8)CC[C@]7(O)C6CC[C@@H]5C4)O[C@@H]3C)O[C@@H]2C)C[C@H](O)[C@@H]1O` (some centres not stated) was -64.8% (inactive) and -73.6% (active); that for `COc1cccc(CNC(=O)Nc2ccc(-c3nc(-c4cc(C)ccc4C)co3)cc2)c1` was -13% (inactive); that for `CCc1cc(CN2CCCC2c2nc3ccc(C)cc3[nH]2)on1` (configuration not stated) was 9.45% (inactive).
On to `O=C(NCc1ccccc1F)c1c(O)c2cccnc2n(-c2cccc(F)c2)c1=O`, for which the activity change, negative = inhibition is -102% (active).
As to `COCCN1CC[C@@H]2C[C@@H](C(=O)N3CCCCO3)O[C@@H]2C1`, the activity change, negative = inhibition was -6.09% (inactive).
The value for `C[C@@H]1CCCCO[C@H](CN(C)Cc2ccc3c(c2)OCO3)[C@H](C)CN([C@@H](C)CO)C(=O)c2cc(NS(=O)(=O)c3cn(C)cn3)ccc2O1` was 11.5% (inactive).

The values above are taken from PubChem BioAssay AID1259416 (Broad Institute, 2018).
